# In the library only some 2.9% were active in any assay of this set; here they are far more common.
# Mtb FBA inh = inhibits M. tuberculosis FBA enzyme. P9WQA3. purified M. tuberculosis FBA, fluorescence read-out. inhibition, % at 1 µM. hit rate 2.3% among 360,000. AID 588726;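 also: 0% = vehicle and 100% = reference inhibitor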
# Target sequence (P9WQA3 whole entry, looked up): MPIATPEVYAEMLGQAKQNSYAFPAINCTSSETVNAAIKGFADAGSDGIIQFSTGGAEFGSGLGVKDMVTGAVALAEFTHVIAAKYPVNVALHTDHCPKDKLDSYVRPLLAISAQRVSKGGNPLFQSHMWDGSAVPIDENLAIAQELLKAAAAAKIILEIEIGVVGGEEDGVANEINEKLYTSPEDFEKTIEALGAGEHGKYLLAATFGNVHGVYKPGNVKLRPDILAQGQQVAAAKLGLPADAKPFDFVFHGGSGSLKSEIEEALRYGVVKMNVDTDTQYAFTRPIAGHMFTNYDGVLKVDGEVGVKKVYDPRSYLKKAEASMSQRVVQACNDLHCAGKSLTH
# FadD28 FP inh = inhibitors of Mycobacterium tuberculosis FadD28 bisubstrate binding. FadD28 bisubstrate probe binding, fluorescence polarization. inhibition, % at 12.5 µM. hit rate 0.22% among 360,000; in the data active = inhibition above about 8.5%, passing the limit was not always enough
# GDH-TPI counter-1 = inhibits GDH-TPI coupling enzymes, artifact for Mtb FBA screen. GDH-TPI coupled enzyme counterscreen, NADH absorbance. AID 588335. inhibition, % at 4.8 µM. hit rate 1.2% among 360,000; in the data active = inhibition above about 30%;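 also: 0% = DMSO wells and 100% = wells lacking the enzyme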
# Mtb BioA inh = BioA (M. tuberculosis) enzyme inhibition | hit rate 0.096% among 360,000 | purified M. tuberculosis BioA enzyme, plate reader | inhibition, % at 9.99 µM | AID 602481; in the data active = inhibition above about 40%
# Mtb hypoxia rep = inhibitors of hypoxia-regulated fluorescent reporter in Mycobacterium tuberculosis. M. tuberculosis hypoxia-regulated fluorescent reporter, fluorescence. AID 1159583. fluorescence inhibition, % (no concentration beside the values). hit rate 0.1% among 300,000; in the data active = fluorescence inhibition mostly above about 23%, no sharp cut-off; inactive = mostly below about 17%
# Mtb FBA confirm = confirmation of M. tuberculosis fructose-bisphosphate aldolase inhibitors; shares compounds with Mtb FBA inh; purified M. tuberculosis FBA, fluorescence read-out; inhibition, % at 1 µM; hit rate 78% among 5,600; AID 651616;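 also: 0% = vehicle wells and 100% = reference inhibitor wells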
# GDH-TPI counter-2 = inhibits GDH-TPI coupling enzymes, flagging Mtb FBA hits; shares compounds with Mtb FBA inh; GDH-TPI coupled enzyme counterscreen, fluorescence; inhibition, % at 1 µM; hit rate 81% among 5,600; AID 652141; in the data active = inhibition above about 10%
# GDH-TPI dose = inhibits GDH-TPI coupling enzymes in dose response; shares compounds with Mtb FBA inh; hit rate 79% among 170; AID 652145; GDH-TPI coupled enzyme assay, fluorescence, artifact counterscreen; IC50, µM; call rule not given here
# * marks the source's active call; other numbers are inactive results; . = not tested or not shown; + = active, no number. Rule as the data show it, unless noted: active = inhibition above about 27%; inactive = the rest.
SMILES,Mtb FBA inh,FadD28 FP inh,GDH-TPI counter-1,Mtb BioA inh,Mtb hypoxia rep,Mtb FBA confirm,GDH-TPI counter-2,others
CC(=O)Nc1ccc2c(c1)C(=O)N(C)[C@@H]1CC[C@H](CC(=O)NCc3ccc(F)cc3)O[C@H]1CO2,.,.,.,2,.,.,.,
C=CCNc1nc(Nc2ccc(-c3nc4ccccc4o3)cc2)nc(N2CCOCC2)n1,97*,-1,35*,-3,14,19,-4,GDH-TPI dose=0.49*
O=C(O)C[C@@H]1CC[C@H](NC(=O)Nc2ccccc2)[C@H](CO)O1,.,.,.,-3,.,.,.,
COC1=Nc2ccccc2N2CCN=C12,66*,-1,.,.,.,12,7,GDH-TPI dose=3.5*
CCNC(=O)C[C@H]1CC[C@H]2[C@H](COc3ccc(NC(=O)C4CCOCC4)cc3C(=O)N2C)O1,.,.,.,0,.,.,.,
CCOc1ccc(N2C(=O)NC(=O)/C(=C\c3cc(OC)c(OC)cc3[N+](=O)[O-])C2=O)cc1,23,-1,12,-6,9,.,.,
Nc1c(S(=O)(=O)c2cccs2)c2nc3ccccc3nc2n1CCc1ccccc1,.,.,.,.,-5,.,.,
COc1ccc(-c2cc(-c3cccnc3)c(C#N)c(N)n2)cc1,71*,0,6,.,7,135*,106*,
COc1ccc(C=NNC(=O)C(C)n2cnc3ccccc3c2=O)cc1OC (stereo not given),.,.,.,.,7,.,.,
N#CC12COC3(CCCCC3C1(C#N)C#N)OC2=N (stereo not given),39*,0,9,.,19,75*,61*,
COc1ccc(C=NN(c2ccccc2)c2ccccc2)cc1O,.,.,.,.,5,.,.,
O=C(O)c1ccccc1O,46*,0,12,1,19,7,-3,
CCCCc1cc(=O)oc2cc(C)cc(OC(C)C(=O)NCc3ccncc3)c12 (stereo not given),42*,0,1,.,4,109*,76*,
N#Cc1c(N)n(CCNC(=O)c2ccccc2)c2nc3ccccc3nc12,98*,-2,0,.,2,+,+,
CCN(CC)CCNC(=O)c1cc2c(=O)n(C)c3ccccc3c2n1C,28*,0,-1,0,.,+,+,
COc1ccc(C(=O)c2c(-c3ccc(OC)cc3)oc3ccccc23)cc1,1,-1,5,-5,1,.,.,
CCN(C(=O)COC(=O)c1ccc(O)cc1)c1cccc2ccccc12,0,-4,1,.,5,.,.,
Cc1oc(-c2cccs2)nc1CSCC(=O)NC1CC1,35*,-1,-6,.,9,-2,-6,
Cc1cccc2nc3ccccc3cc12,33*,-4,-7,-2,19,49*,33*,
Cc1cc(N2CCOCC2)nc2ccc(NC(=S)N3CCCCC3C)cc12 (stereo not given),36*,-1,14,-1,9,122*,95*,
Cc1ccc(S(=O)(=O)N(C)C[C@H]2Oc3ccc(NC(=O)NC(C)C)cc3C(=O)N([C@H](C)CO)C[C@H]2C)cc1,.,.,.,0,.,.,.,
CC(=O)Nc1nc2ccc(S(=O)(=O)N3CCCC3)cc2s1,0,-1,3,-1,13,.,.,
O=C(Nc1ccc2c(c1)[C@@H]1C[C@@H](CC(=O)N3CCOCC3)O[C@H](CO)[C@@H]1O2)NC1CCCC1,.,.,.,-3,.,.,.,
COP(=O)(OC)c1nc(-c2ccccc2)oc1N1CCOCC1,89*,-2,-3,.,4,83*,56*,
CC(=O)Oc1ccc(-c2cc3ccccc3oc2=O)cc1,75*,-2,37*,0,6,+,+,
SMILES,Mtb FBA inh,FadD28 FP inh,GDH-TPI counter-1,Mtb BioA inh,Mtb hypoxia rep,Mtb FBA confirm,GDH-TPI counter-2,others
O=C(NN=Cc1cccc(O)c1)c1ccc(NC(=O)C2CCCCC2)cc1,.,.,.,.,6,.,.,
C=CCOc1ccc(CC2C(=O)N(C)C(=O)N(C)C2=O)cc1,0,-2,-5,.,-3,.,.,
CCCN1[C@@H]2c3cccc(=O)n3C[C@H]1[C@H](CO)[C@H]2C(=O)NC1Cc2ccccc2C1,.,.,.,0,.,.,.,
O=S(=O)(c1ccc(F)cc1)N1CCCCN2[C@H](CO)[C@H](c3ccc(-c4ccccc4)cc3)[C@H]2C1,.,.,.,0,.,.,.,
[O-]/C(=C(\C(=S)Nc1cccc2ccccc12)[n+]1cccc(CO)c1)c1ccc(Cl)s1,31*,-4,3,.,-2,151*,129*,
O=C(CC(=O)NC1CCCCC1)NN=Cc1cccc2ccccc12,.,.,.,.,-7,.,.,
CCOC(=O)C1CCc2c(ccc3ccccc23)N1CCC#N (stereo not given),56*,0,-1,0,.,2,-4,
Cn1ccc2c(-c3ccc4c(c3)OCCO4)cc3c(c21)C1CCC3C1 (stereo not given),1,0,.,-1,.,.,.,
C[C@H](CO)N1C[C@H](C)[C@H](CN(C)C(=O)Nc2ccc3c(c2)OCO3)Oc2ccc(NS(C)(=O)=O)cc2C1=O,.,.,.,-2,.,.,.,
CCCCCCCNC(=O)COc1ccc2c(c1)C(=O)CC(C)(C)O2,43*,-2,2,3,7,56*,56*,
Cc1cc(-c2ccc(Cl)cc2)n2ncnc2n1,28*,-1,10,0,2,101*,91*,
O=C(NN=C/C=C/c1ccco1)c1ccncc1,.,.,.,.,13,.,.,
COc1cc(C(=O)NCCN2C(=O)S/C(=C\c3cccs3)C2=O)cc(OC)c1OC,-3,1,17,0,3,.,.,
O=C1NC(=O)c2cc(NC(=O)C3CCCO3)ccc21 (stereo not given),38*,-1,6,-2,2,11,0,GDH-TPI dose=4.2*
COc1ccc2sc(C)cc(=O)c2c1,107*,-1,15,-1,.,88*,52*,
Cc1ccc(-c2nc3ncccc3o2)cc1NC(=O)C(C)(C)C,30*,-1,4,-5,15,26,22*,
COc1cccc(S(=O)(=O)N[C@@H]2CC[C@H](CC(=O)NCc3ccc(Cl)cc3)O[C@@H]2CO)c1,.,.,.,-4,.,.,.,
C#CCOCCOCCOCCNc1nc(N2CCOCC2)nc(N2CCN(C(=O)CCCCCCCCCCNC(=O)[C@H]([C@@H](C)CC)n3cc(CCCCN=C(N)N)nn3)CC2)n1,4,-3,15,2,.,.,.,
COc1ccccc1COC(=O)N/C=C/c1ccco1,43*,2,-2,.,10,163*,121*,
CCN1C(=O)[C@H]2[C@@H](c3ccc(-c4ccc(OC)cc4)cc3)N[C@@](C)(C(=O)OC)[C@H]2C1=O,100*,0,13,-1,1,135*,94*,
COc1ccc(CNC(=O)c2cc3c(=O)n4ccccc4nc3n(Cc3cccnc3)c2=N)cc1,8,-4,18,-1,-9,.,.,
C=CCn1c(-c2cc3c(s2)CCC(CC)C3)n[nH]c1=S (stereo not given),84*,-1,-1,.,9,170*,137*,
C[C@H](O)C#Cc1cnc2c(c1)C(=O)N([C@H](C)CO)C[C@@H](C)[C@H](CN(C)C(=O)Cc1ccccn1)O2,.,.,.,-2,.,.,.,
